# Test results reported in PubChem BioAssay AID2732 (Emory University Molecular Libraries Screening Center, 2010).
# Screen size: about 220,000 compounds; about 8,200 (3.7%) were called active. The full list was thinned out, with actives kept by preference. A number with no mark means an inactive call.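 How the source made its calls: active means compounds that reduced the stress-induced luciferase reporter signal by more than about 70% of percent inhibition (limit read from the data); inactive means the rest.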
# Experiment: inhibitors of CHOP promoter induction, primary screen, cell-based, unfolded protein response, luciferase reporter (AID 2732);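 further: 0% = tunicamycin plus vehicle and 100% = wells without tunicamycin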
# Details: CHO-K1 CHOP-promoter luciferase, tunicamycin-induced, 15-18 h; at 10 µM; stronger effect = higher value
row,SMILES,inhibition
1,CC(C)(C)c1nnc(NC(=O)C2c3ccccc3Oc3ccccc32)s1,45.8%
2,CN(c1ccc(OCC(=O)NC2=NCCS2)cc1)S(=O)(=O)c1ccc(F)cc1,-3.41%
3,CC(C)(C)C(=O)c1cnc(Nc2ccccc2)s1,4%
4,O=C(Nc1nccs1)C1CCN(S(=O)(=O)c2ccc(Cl)c(C(F)(F)F)c2)CC1,70.1% (active)
5,COc1ccccc1-n1c(SCC(=O)O)nc2sc3c(c2c1=O)CCC3,8.81%
6,Cc1cc(NC(=O)CCC(=O)N(c2cccc(F)c2)C(C(=O)NC2CCCC2)c2ccncc2)no1 (stereo not drawn),-6.58%
7,Cc1ccc(C(=O)c2c(NC(=O)c3ccccc3)sc(C)c2C)cc1,53.1%
8,Cc1ccc(S(=O)(=O)N2CCN(Cc3cccc(C)c3O)CC2)cc1,83% (active)
9,CCN(CC)S(=O)(=O)c1ccc2nc(CSc3nnnn3-c3ccc(O)cc3)[nH]c2c1,29.3%
10,Nc1nc(NCC2CCCO2)nc(Nc2ccccc2F)c1[N+](=O)[O-] (stereo not drawn),12.4%
11,Cc1ccc(OCC(=O)N/N=C\c2ccco2)c(C)c1,12.7%
12,CC(=O)NCc1ccc(S(=O)(=O)NC2CCN(Cc3ccccc3)CC2)cc1,-10.7%
13,Cc1csc(NC(=S)Nc2cccc(Cl)c2)n1,-212%
14,Cc1ccc(-n2ncc3c2ncn2nc(-c4ccco4)nc32)c(C)c1,105% (active)
15,C/C(Cl)=C\Cn1c(Nc2cccc(C)c2)nc2c1c(=O)n(C)c(=O)n2C,76.1% (active)
16,O=C(CNC(=O)c1cc(=O)[nH]c2ccccc12)Nc1ccc(F)c(F)c1,-18.5%
17,CCOC(=O)c1ccn(-c2nc(-c3ccco3)cc(C(F)(F)F)n2)n1,7.61%
18,O=C1/C(=C/c2cccs2)SC(=S)N1C1CCS(=O)(=O)C1 (stereo not drawn),8.4%
19,Cc1ccc(Oc2nc(-c3ccccn3)nc3ccccc23)cc1,-40.5%
20,CCNC(=S)N1CCN(c2ncccn2)CC1,6.67%
21,Brc1ccc(-c2n(-c3ccccn3)c3ccccc3[n+]2-c2ccccn2)cc1,24.6%
22,NC(=O)c1ccc(CN2CCC(Cc3ccccc3)CC2)cc1,-9.98%
23,CCOC(=O)c1sc(NC(=O)CSc2nnc(-c3ccco3)o2)c(C(=O)OCC)c1C,19.2%
24,O=C(NNC(=S)NC1CC2CCC1C2)c1ccc(Cl)cc1 (stereo not drawn),-10.6%
25,COC(=O)c1ccccc1OCC(=O)N1CCN(c2ccc(Cl)cc2)CC1,22.2%
26,COc1ccc(OC(C)C(=O)NCCc2nc3ccccc3[nH]2)cc1 (stereo not drawn),12.8%
27,O=C(Nc1ccc(Br)cn1)C1CCN(S(=O)(=O)c2cccs2)CC1,42.9%
28,COC(=O)C1=C(C)N(C)C(C)=C(C(=O)OC)C1c1cccc(Br)c1,71.4% (active)
